According to the supplement of paper PMC6555819:

Tests used:
Assay in all cases: PBM binding z-score (relative to random genomic background probes); higher = stronger binding; sequences stand for … in GC…GCGATTGACAGCGTAGAATGAAGG
[1] = system: FXR:RXRa (NR concentration 270 nM, RXRa partner concentration 90 nM)
Method in brief: (§1)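 Scanned fluorescence from custom Agilent 4×180K protein-binding microarrays was regression-normalized. Binding z-scores use random background probes as reference. Ligand-free nuclear receptor dimers were incubated on the arrays for 1 h and detected with antibodies against each partner (one per run).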

[2] = system: LXRa:RXRa (NR concentration 270 nM, RXRa partner concentration 90 nM)
Method in brief: as §1

[3] = system: LXRa homodimer (NR concentration 270 nM)
Method in brief: as §1

[4] = system: LXRb:RXRa (NR concentration 270 nM, RXRa partner concentration 90 nM)
Method in brief: as §1

[5] = system: LXRb homodimer (NR concentration 270 nM)
Method in brief: as §1

[6] = system: PPARa:RXRa (NR concentration 270 nM, RXRa partner concentration 90 nM)
Method in brief: as §1

[7] = system: PPARg:RXRa (NR concentration 180 nM, RXRa partner concentration 90 nM)
Method in brief: as §1

[8] = system: PPARg:RXRa 270nM:90nM, anti-RXR (NR concentration 270 nM, RXRa partner concentration 90 nM)
Method in brief: as §1

[9] = system: PPARg:RXRa 30nM:10nM, anti-RXR (NR concentration 30 nM, RXRa partner concentration 10 nM)
Method in brief: as §1

[10] = system: PPARg:RXRa 90nM:30nM, anti-RXR (NR concentration 90 nM, RXRa partner concentration 30 nM)
Method in brief: as §1

[11] = system: PPARg:RXRa DBDmut IVT, anti-RXR (DBD mutation: RXRa K156A/R161A, NR concentration 270 nM, RXRa partner concentration 90 nM)
Method in brief: as §1

[12] = system: PPARg:RXRa IVT, anti-PPARg (NR concentration 270 nM, RXRa partner concentration 90 nM)
Method in brief: as §1

[13] = system: PPARg DBDmut:RXRa IVT, anti-PPARg (DBD mutation: PPARg1 K132A/R137A, NR concentration 270 nM, RXRa partner concentration 90 nM)
Method in brief: as §1

[14] = system: PPARg DBDmut IVT, anti-PPARg (DBD mutation: PPARg1 K132A/R137A, NR concentration 270 nM)
Method in brief: as §1

[15] = system: PPARg homodimer (NR concentration 180 nM)
Method in brief: as §1

[16] = system: PXR:RXRa (NR concentration 270 nM, RXRa partner concentration 90 nM)
Method in brief: as §1

[17] = system: PXR homodimer (NR concentration 270 nM)
Method in brief: as §1

[18] = system: RARa:RXR (NR concentration 270 nM, RXRa partner concentration 90 nM)
Method in brief: as §1

[19] = system: RARa homodimer (NR concentration 270 nM)
Method in brief: as §1

[20] = system: RARb:RXRa (NR concentration 270 nM, RXRa partner concentration 90 nM)
Method in brief: as §1

Row | Sequence | PBM binding z-score [1] | PBM binding z-score [2] | PBM binding z-score [3] | PBM binding z-score [4] | PBM binding z-score [5] | PBM binding z-score [6] | PBM binding z-score [7] | PBM binding z-score [8] | PBM binding z-score [9] | PBM binding z-score [10] | PBM binding z-score [11] | PBM binding z-score [12] | PBM binding z-score [13] | PBM binding z-score [14] | PBM binding z-score [15] | PBM binding z-score [16] | PBM binding z-score [17] | PBM binding z-score [18] | PBM binding z-score [19] | PBM binding z-score [20]
1 | TCTATTAGTTGATTAGGGCAACCGTAACAGCGGA | 0.375 | 0.299 | 0.215 | 0.508 | 0.657 | 1.05 | 0.178 | 2.01 | 3.91 | 2.77 | 2.24 | 1.65 | 0.987 | 1.87 | 0.942 | 0.413 | 0.434 | 0.681 | 1.18 | 0.877
2 | ATCTCTAGGTAACCAATTTCAGTGAATGCCGAAC | 0.444 | 0.64 | 0.561 | 0.348 | 1.28 | 0.596 | 0.441 | 0.547 | 0.162 | 0.306 | 3.89 | 2.94 | 1.28 | 1.42 | 0.77 | 0.453 | 0.601 | 0.264 | 0.959 | 0.458
3 | TCTAGCAGGCCAGAGGGTCACTGAAGAGGTACGG | 0.95 | 1.08 | -0.818 | 1.01 | -1.1 | 2.79 | 1.69 | 2.79 | 1.92 | 2.4 | 1.24 | 0.963 | -0.7 | -1.2 | 0.503 | 1.53 | -0.448 | 2.29 | -0.0509 | 2.34
4 | TGAGTGAGGTTATAAGATCAGGGAACGTTGCAAA | 1.06 | 1.07 | -0.22 | 0.866 | 0.134 | 2.47 | 0.711 | 1.23 | 0.53 | 0.855 | -0.596 | 0.754 | 0.555 | -0.0846 | 0.652 | 0.754 | 0.0305 | 1.06 | 0.466 | 1.25
5 | ACTAGTTGGTCAGCTGTGGTCACACACAATTCGG | 0.168 | -0.0982 | -0.159 | -0.0787 | -0.362 | 0.0515 | 0.536 | 0.0705 | -0.147 | -0.158 | 1.14 | 0.902 | 0.0939 | 0.115 | 0.101 | 0.312 | -0.402 | 0.442 | 0.116 | 1.23
6 | ATCTCTAGGTAACCAGTTCAGTGAAAGAGAGGAC | 0.76 | 0.635 | 0.481 | 0.706 | 1 | 1.26 | 1.06 | 1.24 | 0.669 | 0.873 | 3.36 | 3.09 | 0.836 | 0.902 | 1.06 | 1.19 | 1.26 | 1.04 | 1.15 | 0.835
7 | CGAACGAGGGCATGAGTTGCTAGCAAATGCCGAT | 0.106 | 0.132 | -0.624 | 0.0886 | -1.12 | 1.35 | 1.1 | 1.52 | 0.000453 | 0.931 | 3.04 | 1.87 | -0.188 | -0.705 | -0.0181 | 0.336 | -0.327 | 0.293 | -0.816 | 1.82
8 | GATACAGGGTCAGCTAGAGGCCAGAGGATGGAAA | 4.5 | 3.02 | -0.423 | 2.39 | -0.64 | 4.54 | 3.7 | 3.5 | 1.02 | 2.16 | 1.05 | 2.27 | 0.0573 | -0.276 | 2.33 | 3.12 | -0.127 | 4.59 | 0.2 | 4.17
9 | CAAACTGGGTCACAGAGGTCAAAGTCCGTGCGTA | 6.46 | 6.47 | 6.04 | 5.99 | 1.68 | 6.5 | 9.86 | 7.93 | 6.54 | 8.19 | 7.82 | 8.76 | 4.79 | 4.1 | 3.96 | 6.74 | 9 | 7.06 | 0.622 | 5.21
10 | CCTACTGGGCCAGAGGTCATTGATTCCAATGCTC | 3.89 | 4.31 | 4.08 | 4.28 | 0.315 | 5.3 | 9.61 | 8.53 | 9.24 | 9.4 | 3.69 | 4.99 | 0.0395 | -0.7 | 2.97 | 4.8 | 1.58 | 4.62 | 0.505 | 3.63
11 | CGTCCAAGGTCAATGCTAGGTCAGTGGAAGCATT | 6.99 | 5.73 | 3.02 | 3.78 | 0.891 | 4.81 | 4.07 | 4.24 | 1.28 | 3.23 | 3.31 | 3.57 | -0.546 | -0.435 | 5.36 | 4.87 | 1.99 | 6.1 | 1.39 | 5.17
12 | ACACACAGGTGAGTGAAGGTAACTCAGCTGGACG | 0.469 | 0.195 | -0.241 | -0.0782 | -0.78 | 0.352 | 0.931 | 0.0284 | -0.027 | -0.278 | 0.846 | 1.04 | 0.1 | -0.00713 | 0.147 | -0.122 | -0.17 | 0.0752 | -0.0711 | 0.791
13 | CAAACTAGGTCACCGGAAGGGCAAAGTCCGCATG | 4.22 | 3.85 | 0.736 | 2.88 | 0.171 | 5.16 | 8.84 | 6.95 | 4.85 | 6.67 | 8.45 | 8.73 | 1.66 | 1.37 | 1.44 | 3.29 | 0.241 | 3.92 | 0.698 | 4.47
14 | TAACCAAGGTGAAAGGTCGTTGATGCACGCCTTG | 3.72 | 3.34 | 0.422 | 2.69 | 0.0179 | 5.18 | 8.43 | 8.06 | 8.2 | 8.96 | 2.51 | 4.83 | 0.621 | 0.876 | 2.72 | 4.25 | 0.689 | 6.11 | 0.504 | 3.15
